# Screening results (PubChem)
# eIF4E 4G PPI = inhibitors of eIF4E and eIF4G interaction in translation initiation; inhibition, % at 21.7 µM; actives 0.37% (n = 220,000); TR-FRET eIF4E-eIF4GI(517-606) binding, 2 h; AID 782;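 active = inhibition above about 30%, limit read from the data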;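 note: 0% = full FRET control wells and 100% = background wells lacking eIF4GI fragment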
# PABP polyA inh = blocks human PABP binding to poly(A) RNA. actives 1% (n = 290,000). fluorescence polarization. calls only at 35 µM;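 note: calls also rest on retests at 20 µM and on dose response follow-up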
# Target sequence (P11940 whole entry, looked up): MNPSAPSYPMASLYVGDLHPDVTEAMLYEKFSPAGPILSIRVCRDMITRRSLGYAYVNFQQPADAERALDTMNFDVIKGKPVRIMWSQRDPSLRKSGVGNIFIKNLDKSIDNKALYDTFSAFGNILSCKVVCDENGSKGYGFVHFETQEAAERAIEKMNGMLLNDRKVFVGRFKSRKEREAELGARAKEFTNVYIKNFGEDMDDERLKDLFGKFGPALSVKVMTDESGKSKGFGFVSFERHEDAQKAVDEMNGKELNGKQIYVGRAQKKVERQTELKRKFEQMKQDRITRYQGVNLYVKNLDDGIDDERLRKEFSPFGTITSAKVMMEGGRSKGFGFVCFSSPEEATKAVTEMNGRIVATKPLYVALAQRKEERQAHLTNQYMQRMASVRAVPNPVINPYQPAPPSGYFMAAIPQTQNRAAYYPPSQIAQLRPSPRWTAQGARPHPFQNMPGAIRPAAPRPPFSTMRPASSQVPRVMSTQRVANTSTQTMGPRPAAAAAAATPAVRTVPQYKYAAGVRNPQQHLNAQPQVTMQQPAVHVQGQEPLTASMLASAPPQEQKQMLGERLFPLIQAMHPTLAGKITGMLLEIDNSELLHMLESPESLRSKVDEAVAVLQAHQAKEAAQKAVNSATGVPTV
# PABP1 MLLE inh = inhibitors of microRNA-mediated deadenylation, human PABP1 MLLE binding; P11940; GST-MLLE / FITC-PAM2 fluorescence polarization; inhibition, % at 20 µM; actives 0.36% (n = 360,000); AID 588489; in the data active = inhibition above about 35%, passing the limit was not always enough;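 note: plate controls were DMSO wells with GST-MLLE for no effect and wells lacking GST-MLLE protein for full effect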
# eIF4H inh = inhibitors of RNA binding by human eIF4H. Q15056. eIF4H fluorescence polarization binding assay. inhibition, % at 35 µM. actives 0.94% (n = 290,000). AID 2012;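 note: calls also rest on retests at 20 µM and on dose response follow-up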
# The depositor's hits bear a star; i = inactive; u = inconclusive; x = no result shown; + = active, no number; ! = not confirmed by another sample; [ ] = remark or other dose. A selection: hits, their analogues and other compounds. The true share with any hit is near 1.5%. Unless noted, the rule behind the calls is not given here.
SMILES,eIF4E 4G PPI,PABP polyA inh,PABP1 MLLE inh,eIF4H inh
N#Cc1ccccc1S(=O)(=O)N1CCN(CC(=O)NCC2(N3CCOCC3)CCCCC2)CC1,x,x,13.5,x
CSc1cccc(NC(=S)N(Cc2ccc(C)cc2)Cc2cccnc2)c1,87.1*,i,-16.2,0.0
COc1ccc(/C=C/C(=O)NC(=S)Nc2ccc(S(=O)(=O)Nc3nccnc3OC)cc2)cc1,6.3,i,38.2*,-2.7
O=C1N/C(=C/c2cccn2-c2ccccc2)C(=O)N1Cc1ccc(F)cc1,1.0,+,-9.5,+
COc1cc(/C=C(\C#N)c2nc3ccccc3[nH]2)cc(OC)c1O,30.0*,u,-130.7,u
CC1CCCN(CC(=O)N2c3ccccc3Sc3ccccc32)C1 (configuration not stated),3.3,i,-0.3,3.1*
CCN(CC)C(=O)CSc1nnc(SCc2ccc(Cl)cc2)s1,-5.3,i,-11.1,-16.0
CC[n+]1ccc(C)c2cc(SC(F)(F)F)ccc21,6.3,i,-6.1,-3.3
CN1CCN(NC(=S)NC2CCCCC2)CC1,2.2,+,-12.4,86.6*
O=C1/C(=C\c2ccc(Br)o2)SC(=Nc2ccccc2)N1c1ccccc1,5.6,+,8.5,55.0*
O=C(CCS(=O)(=O)c1ccc(Br)cc1)NCc1ccco1,x,i,-6.8,80.8*
COc1ccc(C(=O)NC(=S)Nc2cccc(NC(=O)c3ccco3)c2)cc1[N+](=O)[O-],-5.5,i,42.0*,7.9
O=C1/C(=C/c2ccco2)N=C(N2CCCCC2)N1c1ccccc1,15.4,+,-4.7,87.8*
CCOC(=O)CN1C(=O)S/C(=C\c2ccc(-c3cccc(C(=O)O)c3C)o2)C1=O,x,x,-12.4,x
COc1ccc(-c2ccc(C3C(C#N)=C(N)Oc4n[nH]c(C)c43)o2)cc1 (configuration not stated),5.3,+,-63.1,u
COCc1cc(=O)n2[nH]c(-c3ccsc3-n3c(C)ccc3C)cc2n1,-0.3,+,-34.0,79.5*
O=c1oc2c3c4c(cc2s1)CCCN4CCC3,13.3,+,74.1*,122.4*
COc1ccccc1C(=O)C1CCCN(C(=O)c2ccc(Cl)cc2)C1 (configuration not stated),x,x,1.1,x
COc1ccc(CNC(=O)Nc2ccc3c(c2)c(=O)n(C)n3Cc2cc(C)cc(C)c2)cc1,x,x,1.6,x
CCc1nn2c(=O)cc(COc3ccc(/C=C4\C(=N)N5N=C(C)SC5=NC4=O)cc3)nc2s1,20.7,+,-3.3,70.3*
Cc1ccc(NC(=O)CSc2nnc(-c3ccco3)c(-c3ccco3)n2)cc1,1.2,+,21.3,100.1*
CN1CCN(c2c(F)cc3c(=O)c(C(=O)O)cn4c3c2SCC4)CC1,1.6,+!,7.8,97.0*!
O=C1C=CC(=O)N1c1ccc(-c2nc3ccccc3o2)cc1,x,x,4.1,x
O=C(Nc1cc(S(=O)(=O)N2CCOCC2)ccc1Cl)c1cc([N+](=O)[O-])ccc1Cl,x,x,-2.0,x
COC(=O)CSC1=C(C#N)C(=O)NC(c2ccccc2)S1 (configuration not stated),2.7,i,41.7*,-5.3
SMILES,eIF4E 4G PPI,PABP polyA inh,PABP1 MLLE inh,eIF4H inh
C(=C\c1ccccc1)/CN1CCN(C(c2cccs2)c2nnnn2-c2ccc3c(c2)OCCO3)CC1 (configuration not stated),x,x,12.5,x
Cc1c(C(=O)O)cccc1-c1ccc(/C=C2\SC(=O)NC2=O)o1,x,+,-6.0,54.5*
Cc1cc(Cl)ccc1N=c1ssnc1Cl,47.6*,i,17.7,-0.2
CCOCCCNC(=S)N1CCC(NC(=O)c2ccco2)CC1,0.4,+,-23.1,-8.5
COc1cccc(S(=O)(=O)N(C)C[C@@H]2OCc3cnnn3CCCC(=O)N([C@@H](C)CO)C[C@@H]2C)c1,x,x,-4.0,x
CCn1c(C2CC(=O)N(Cc3ccccc3)C2)nc2ccccc21 (configuration not stated),51.9*[fluorescence artefact?],i,2.6,-7.1
C=C(C)Cn1c(C2CC(=O)N(Cc3ccccc3)C2)nc2ccccc21 (configuration not stated),x,i,5.5,-1.6
CC(=O)Nc1ccc(C(=O)Nc2cccc(-c3cnc4ccccc4n3)c2)cc1,35.7*,u,-26.5,-32.3
Cn1c(=O)oc2cc(S(=O)(=O)Nc3ccc4c(c3)OCCO4)ccc21,2.8,+,-10.1,74.8*
O=S1(=O)CC/C(=N/Nc2ccc(C(F)(F)F)cn2)c2cc(F)ccc21,87.3*,i,13.6,5.4
CCOc1ccc(N2CSC3=C(C#N)C(c4ccco4)CC(=O)N3C2)cc1 (configuration not stated),21.7,+,-5.1,92.4*
C[C@H](NC(=O)c1ncn2c1c(=O)[nH]c1ccc(Br)cc12)c1ccccc1,x,x,-4.8,x
Cn1ccc2c(-c3ccc(CO)cc3)cc3c(c21)C1CCC3C1 (configuration not stated),x,x,-3.1,x
COc1ccc(NC(=O)N(C)C[C@H]2OCc3cnnn3CCCC(=O)N([C@H](C)CO)C[C@@H]2C)cc1,x,x,-2.6,x
CCC(=O)N1CCC1(C)C(=O)Nc1ccc(F)cc1 (configuration not stated),x,x,-9.8,x
CC(C)Oc1ccc(CN=C(N)N=C(N)N)cc1Cl,3.4,+,-21.2,+
COc1ccc(NC(=O)C2(C)CCN2Cc2ccccc2Cl)cc1OC (configuration not stated),x,x,10.2,x
Oc1ccc(/C=N/NC(=S)Nc2cccnc2)c(O)c1O,57.6*,+,26.3,87.0*
COc1ccccc1CNC(=O)C1(C)CCN1Cc1ccc(OC(F)(F)F)cc1 (configuration not stated),x,x,6.7,x
CCCCc1c(O)nc(SCC(=O)O)[nH]c1=O,-1.4,i,-4.5,-6.4
Nc1nc(N)c(N=Nc2ccccc2)c(=O)[nH]1,x,x,-12.8,x
COCCCNC(=O)c1cccc2c(-c3cccc(C(N)=O)c3)coc12,x,x,0.6,x
Oc1ccc(C(=S)N2CCCCCC2)cc1,2.3,i,36.6*,-2.5
O=C(Cc1ccc(F)cc1)Nc1cc(S(=O)(=O)N2CCOCC2)ccc1N1CCCCC1,x,x,-2.4,x
O=C(N/C(=C/c1ccco1)C(=O)N1CCCCCC1)c1cccs1,-1.3,+,-7.3,62.0
SMILES,eIF4E 4G PPI,PABP polyA inh,PABP1 MLLE inh,eIF4H inh
CCc1noc(C)c1C(=O)N(CC)CC(=O)NCc1ccc(F)cc1,x,x,1.2,x
COc1ccc(NC(=S)Nc2ccccc2)cn1,-3.5,i,25.4,u
CC(C)COC(=O)N1CCCCC1c1cc(C(=O)NCc2ccccc2)no1 (configuration not stated),x,x,-9.6,x
COc1ccc(Cc2nc3ccc(C(=O)NCCc4ccncc4)cc3o2)cc1OC,x,i,9.6,6.6
CNC(=O)/C(C#N)=C\c1ccc(CNS(=O)(=O)c2ccc(Cl)cc2)o1,6.7,+,-109.2,3.3
O=C(c1cccn2c(=O)c3ccccc3nc12)N1CCN(Cc2ccc3c(c2)OCO3)CC1,x,i,-0.9,-6.2
Nc1cc(C(=O)O)ccc1Nc1ccc(F)c(F)c1,1.1,+,2.9,64.6*
